From PubChem BioAssay (Tox21)
Where “and” joins values, the source holds several entries; their conditions need not be identical. Equal entries are not always repeated. Records with an inconclusive call do not appear. A call without a number means that no potency is given here. A number with no mark means an inactive call. Calls of active or inactive are those of the source. The call rests on the fitted dose curve; in most records, active means well fitted cell-killing curve with a large enough effect in the repeat runs; inconclusive means weak or mixed curves; inactive means flat fitted curve, though single readings scatter.

experiment: qHTS RealTime-Glo MT Cell Viability Assay in HepG2 cells - 32 hour (AID 1224877); conditions: RealTime-Glo luminescence; series mostly up to 76.8 µM; further: nearly all actives have a fitted effect of over 55% in size
Source text: U.S. Tox21 Program National Center for Advancing Translational Sciences [NCATS] NIH Chemical Genomics Center [NCGC] U.S. Environmental Protection Agency [EPA] National Institutes of Environmental Health Sciences [NIEHS] National Toxicology Program [NTP] U.S. Food and Drug Administration [FDA] Tox21 Assay Overview: Measure of cell viability is critical in the cell-base assay. Analysis of cell viability is necessary for the characterization of cell responses to cytotoxic drugs and environmental stress. A RealTime-Glo MT Cell Viability Assay to monitor cell viability in real time of continues cell culture during 40 hours of compound treatment was used to screen Tox21 10K library compounds in HepG2 cells. The RealTime-Glo MT Cell Viability Assay is a nonlytic, homogeneous, bioluminescent method to measure cell viability in real time using a simple, plate-based method. The assay involves adding NanoLuc luciferase and a cell-permeant prosubstrate to cells in culture. Viable cells reduce the proprietary prosubstrate to generate a substrate for NanoLuc luciferase. This substrate diffuses from cells into the surrounding culture medium, where it is rapidly used by the NanoLuc Enzyme to produce a luminescent signal. The signal correlates with the number of viable cells, making the assay well suited for cytotoxicity studies.
Tox21 Assay Protocol Summary: The mixture of HepG2 cell suspension and reagents were dispensed at 600cells/6 ul/well in 1536-well tissue culture treated black solid bottom plates using a Multidrop dispenser. After the assay plates were incubated at a 37 C/5% CO2 incubator for 5 hours, 23 nL of compounds dissolved in DMSO, positive and negative controls was transferred to the assay plate by a pintool work station. The plates were incubated at 37 C for 40 hours. The luminescence intensity were measured at 0h, 8h, 16h, 24h, 32h and 40h time points using ViewLux plate reader during compound treatment.
Potency means the concentration at half of the fitted maximal effect.

| SMILES | Potency | activity change, negative = cytotoxic |
| --- | --- | --- |
| NCCOCCO | inactive |  |
| CCOC(=O)C(C)Oc1ccc(Oc2cnc3cc(Cl)ccc3n2)cc1 (stereo not given) | inactive |  |
| C=C[C@H]1CN2CC[C@H]1C[C@H]2[C@H](O)c1ccnc2ccc(OC)cc12 | inactive |  |
| CC(=O)Oc1c(C)c(C)c2c(c1C)CC[C@@](C)(CCC[C@H](C)CCC[C@H](C)CCCC(C)C)O2 | inactive |  |
| CC(C)[C@@H]1CC[C@@H](C)CC1=O | inactive |  |
| COC(=O)c1ccc(C)cc1 | inactive |  |
| C=CC(=O)OCCCC | inactive |  |
| CC(C)[N+](C)(CCOC(=O)C1c2ccccc2Oc2ccccc21)C(C)C | inactive |  |
| OC[C@H]1O[C@@H]2O[C@H]3[C@H](O)[C@@H](O)[C@@H](O[C@H]4[C@H](O)[C@@H](O)[C@@H](O[C@H]5[C@H](O)[C@@H](O)[C@@H](O[C@H]6[C@H](O)[C@@H](O)[C@@H](O[C@H]7[C@H](O)[C@@H](O)[C@@H](O[C@H]1[C@H](O)[C@H]2O)O[C@@H]7CO)O[C@@H]6CO)O[C@@H]5CO)O[C@@H]4CO)O[C@@H]3CO | inactive |  |
| c1ccc2c(c1)[nH]c1ccccc12 | inactive |  |
| O=C1OC2(c3ccccc31)c1cc(I)c(O)c(I)c1Oc1c2cc(I)c(O)c1I | 39 µM (active) and 24.8 µM (active) and 29.8 µM (active) |  |
| CC(=O)OC(C)C | inactive |  |
| C=CC(C)(O)CCC=C(C)C (stereo not given) | inactive |  |
| C=C1C[C@H]2[C@@H]3C=C(C)C4=CC(=O)CC[C@]4(C)[C@H]3CC[C@]2(C)[C@@]1(OC(C)=O)C(C)=O | inactive |  |
| CC[C@]12CCCN3CCc4c(n(c5ccccc45)[C@@](O)(C(=O)OC)C1)[C@@H]32 | inactive |  |
| Cc1ccc([N+](=O)[O-])c(C)c1 | inactive |  |
| COc1ccc(-c2coc3cc(O)cc(O)c3c2=O)cc1 | inactive |  |
| O=C(O)COCCN1CCN(C(c2ccccc2)c2ccc(Cl)cc2)CC1 (stereo not given) | inactive |  |
| CCC(=O)O[C@H]1[C@H](O[C@@H]2[C@@H](C)[C@H](O[C@H]3C[C@@](C)(OC)[C@@H](O)[C@H](C)O3)[C@@H](C)C(=O)O[C@H](CC)[C@@](C)(O)[C@H](O)[C@@H](C)C(=O)[C@H](C)C[C@@]2(C)O)O[C@H](C)C[C@@H]1N(C)C | inactive |  |
| Cc1ccc(C(C)(C)C)cc1 | inactive |  |

| SMILES | Potency | activity change, negative = cytotoxic |
| --- | --- | --- |
| CC/C(=C(/CC)c1ccc(O)cc1)c1ccc(O)cc1 | inactive |  |
| Nc1ccc2c(O)cc(S(=O)(=O)O)cc2c1 | inactive |  |
| C[C@]12C=CC(=O)C=C1CC[C@H]1[C@@H]3C[C@@H](O)[C@](O)(C(=O)CO)[C@@]3(C)C[C@H](O)[C@@]12F | inactive |  |
| C=C[C@@]1(C)CC(=O)[C@]2(O)[C@@]3(C)[C@@H](O)CCC(C)(C)[C@@H]3[C@H](O)[C@H](OC(C)=O)[C@@]2(C)O1 | inactive |  |
| Nc1ccc(N)c(Cl)c1 | inactive |  |
| CC(C)(C)c1cccc(C(C)(C)C)c1O | inactive |  |
| c1ccc2ncccc2c1 | inactive |  |
| CCCCCCCC/C=C\CCCCCCCC(=O)O | inactive |  |
| CCO[Si](CCCNC(N)=O)(OCC)OCC | inactive |  |
| O=C(O)CCCCCCCCCCCC(=O)O | inactive |  |
| COc1ccc(C(=O)c2ccccc2O)c(O)c1 | inactive |  |
| Brc1nc2ccccc2s1 | inactive |  |
| COCCOCCOCCO | inactive |  |
| CCCCCCCCCCC(CO)CCCCCCCC (stereo not given) | inactive |  |
| C=C[Si](OCCOC)(OCCOC)OCCOC | inactive |  |
| ClC/C=C/CCl | inactive |  |
| COc1ccc2nc(N)sc2c1 | inactive |  |
| O=[Se](O)O |  | -0.276% [at 15.8 µM] |
| CC(=O)O[C@]1(C(C)=O)CC[C@H]2[C@@H]3C=C(Cl)C4=CC(=O)CC[C@]4(C)[C@H]3CC[C@@]21C | inactive |  |
| Oc1c(Cl)ccc(Cl)c1Cl | inactive |  |
